Measurements published in ChEMBL document CHEMBL1157539, “Thousands of chemical starting points for antimalarial lead identification” (Nature, 2010).

Assays:
Type in all cases: functional
[1] = tested on: Plasmodium falciparum; experiment: GSK_TCMDC: Inhibition of Plasmodium falciparum 3D7 in whole red blood cells, using parasite LDH activity as an index of growth. Test compounds present at 2uM
[2] = tested on: Plasmodium falciparum; experiment: GSK_TCMDC: Inhibition of Plasmodium falciparum Dd2 in whole red blood cells, using parasite LDH activity as an index of growth. Test compounds present at 2uM
[3] = tested on: HepG2; experiment: GSK_TCMDC: Percent inhibition of human HepG2 cell line. Test compounds present at 10uM.

| Structure (SMILES) | Inhibition [1] | Inhibition [2] | Inhibition [3] |
| --- | --- | --- | --- |
| CC(C)c1sc(N2CCN(C)CC2)nc1C(=O)Nc1ccc(F)cc1C(F)(F)F.O=C(O)C(F)(F)F | 100% | 99% | 3% |
| Cc1ccc2nc(Cl)c3cc(C(=O)NCCCN4CCCC4)sc3c2c1 | 89% | 40% | 26% |
| CSC1=NC(C)(C)CC2(CC(c3cccc(C)c3)c3cc(Cl)c(O)cc3O2)N1 (stereo unspecified) | 100% | 73% | 0% |
| CC(C)(C)Nc1cc(C(=O)N[C@@H](Cc2ccccc2)[C@H](O)CNC2CCOCC2)cc(N2CCCCS2(=O)=O)c1 | 99% | 98% | 0% |
| COc1ccc(C2CC(=O)C3=C(C2)NC(C)=C(C(=O)OC2CCCC2)C3c2cccc(O)c2)cc1OC (stereo unspecified) | 100% | 98% | 8% |
| Cc1cc(N)c2cc(NC(=O)c3cc4ccccc4s3)ccc2n1 | 100% | 99% | 100% |
| O=C(/C=C/c1ccc(Cl)c(Cl)c1)NCCCCCCN1CCCN(C(=O)Nc2cc(F)cc(F)c2)CC1 | 99% | 0% | 25% |
| CS(=O)(=O)O.FC(F)(F)COc1ccc(CNCCCCCCNCc2ccc(OCC(F)(F)F)c3ccccc23)c2ccccc12 | 100% | 93% | 99% |
| O=C(/C=C/c1ccc(Cl)c(Cl)c1)NCC[C@@H]1C[C@H]1CCN1CCC(c2c[nH]c3ccccc23)CC1 | 96% | 22% | 98% |
| CN1CCN(CCCN(Cc2ccc(-c3cccc(CNCc4ccc5c(c4)OCO5)c3)cc2)C(=O)CCC2CCCC2)CC1.O=C(O)C(F)(F)F | 92% | 85% | 24% |
| Cl.N=C(NCCc1ccc(Cl)c(Cl)c1)c1ccc2ccccc2c1 | 100% | 29% | 60% |
| COc1ccc(Br)cc1/C=C/C(=O)Nc1cccc(C2CCN(C)CC2)c1.O=CO | 95% | 37% | 44% |
| O=C(NCc1cccc(C(F)(F)F)c1)C1CCCN(C(=O)c2ccc(O)c(-c3ccc(Cl)c(Cl)c3)c2)C1 (stereo unspecified) | 94% | 32% | 1% |
| O=c1cc(NCCCNCc2cc(F)cc(C(F)(F)F)c2)[nH]c2ccccc12 | 92% | 15% | 0% |
| Cc1cc(N2CCCC2)nc(Nc2ccc(NC(=O)c3ccco3)cc2)n1 | 100% | 43% | 23% |
| COc1ccccc1C1CCN(C2CCC(NC(=O)/C=C/c3ccc(C(F)(F)F)cc3F)CC2)CC1 (stereo unspecified) | 95% | 2% | 63% |
| CC(C)NCc1cccc(-c2cccc(NC(=O)c3cccc(Cl)c3)c2)c1.O=C(O)C(F)(F)F | 98% | 38% | 36% |
